# Screens: PubChem, several laboratories
# Granule exo inh – LAMP-1 surface exposure blockers, TALL-104 cells – cell-based, flow cytometry, MLPCN library, primary screen. TALL-104 LAMP-1 surface exposure; cells stimulated with thapsigargin and PMA. actives 0.66% (n = 360,000). AID 651702, 2012. inhibition, % at 10 µM;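 active = inhibition above about 55%, limit read from the data; inconclusive = no clear call, values can overlap the other calls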
# GASC-1 inh – inhibitors of GASC-1 histone demethylase, primary screen, biochemical, fluorescence, DELFIA europium. GST-JMJD2C(1-420) H3K9me3 demethylation. inhibition, % at 2.35 µM. actives 0.069% (n = 330,000);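 active = more than half of a compound's replicate wells show inhibition beyond 50%, single wells judged on their own value; inconclusive = some, but no more than half, of replicates pass 50% inhibition; inactive = no replicate passes 50% inhibition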;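 also: signal counts dimethyl H3K9 product captured on neutravidin plate; 0% = median of DMSO wells and 100% = 0.3 times that DMSO median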
# Target sequence (Q9H3R0 1-420 limits assumed): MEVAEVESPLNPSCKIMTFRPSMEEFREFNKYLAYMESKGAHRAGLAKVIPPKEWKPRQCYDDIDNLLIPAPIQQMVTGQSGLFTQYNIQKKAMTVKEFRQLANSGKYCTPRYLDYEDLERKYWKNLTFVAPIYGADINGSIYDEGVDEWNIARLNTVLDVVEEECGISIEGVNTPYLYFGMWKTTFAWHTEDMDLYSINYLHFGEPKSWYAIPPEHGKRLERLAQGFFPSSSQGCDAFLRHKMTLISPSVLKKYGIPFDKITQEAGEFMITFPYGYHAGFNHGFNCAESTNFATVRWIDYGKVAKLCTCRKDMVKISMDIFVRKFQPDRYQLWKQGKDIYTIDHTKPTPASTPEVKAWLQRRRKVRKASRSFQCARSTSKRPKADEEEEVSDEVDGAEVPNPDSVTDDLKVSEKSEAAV
# SMARCA2 activ – SMARCA2 (BRM) function activators, primary screen, cell-based, luminescence, high throughput; MG213 cells, MMTV-luciferase reporter, dexamethasone, overnight; activation, % at 9.1 µM; actives 1% (n = 370,000); in the data active = activation above about 7.8%;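 also: 0% = vehicle wells and 100% = reference activator wells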
# ALR inh – inhibitors of human ALR sulfhydryl oxidase, primary screen, biochemical, H2O2 detection, HRP-luminol luminescence, single point; FAD-linked sulfhydryl oxidase ALR (Homo sapiens), P55789; purified ALR, DTT oxidation; inhibition, % (test concentration not listed); actives 3.8% (n = 290,000);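 active = mean replicate inhibition above about 79%, with every replicate also reaching it, limit read from the data; inconclusive = only one of the two criteria met; inactive = mean below limit and not every replicate reaching it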
# Target sequence (P55789 whole entry, looked up): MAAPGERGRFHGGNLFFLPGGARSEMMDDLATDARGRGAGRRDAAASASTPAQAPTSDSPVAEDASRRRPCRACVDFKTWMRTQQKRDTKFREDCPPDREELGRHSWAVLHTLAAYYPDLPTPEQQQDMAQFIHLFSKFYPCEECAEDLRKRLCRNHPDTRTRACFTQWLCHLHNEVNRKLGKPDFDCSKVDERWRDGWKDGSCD
# PfM18AAP inh – PfM18AAP inhibitors, malaria aminopeptidase, primary screen, biochemical, QFRET, recombinant enzyme | M18 aspartyl aminopeptidase (Plasmodium falciparum 3D7) | H-Glu-NHMec fluorogenic cleavage | inhibition, % at 7.35 µM | actives 1.2% (n = 290,000) | AID 1822, 2009;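 active = inhibition above the campaign mean inhibition over all tested compounds plus 3 SD, cut at about 28% in these data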;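 also: 0% = plate median of test compound wells and 100% = 2 mM ZnCl2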
# beta cell repl – inducers of MIN6 beta-cell proliferation, primary screen, ATP luminescence, uHTS; proliferation, % at 10 µM; MIN6 cells proliferation, ATPlite luminescence, 48 h; cells starved in 0.2% serum; 100% = growth in 10% serum; actives 0.29% (n = 330,000);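 active = compounds whose signal lies at least 3.5 SD above the mean of all wells on their plate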;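 also: 0% = DMSO-treated cells in low-serum medium and 100% = 10% serum control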
# Numbers without * were called inactive; u = inconclusive; x = no result shown; ! = not active in a repeat. In the library only some 5.4% were active in any assay of this set; here they are far more common.
SMILES,Granule exo inh,GASC-1 inh,SMARCA2 activ,ALR inh,PfM18AAP inh,beta cell repl
Cc1ccccc1N1CCN(C2CCCN(C(=O)c3cnsn3)C2)CC1 (configuration not stated),4,15,1,86*,2,-3
Cc1cccc(NC(=O)Nc2ccc(Cl)c(Cl)c2)n1,-7,30,-6,-2,-6,-3
CC1CCC/C(=C\Nc2ccc(O)cc2)C1=O (configuration not stated),-1,-4,-3,99*,22,-3
CCOC(=O)[C@]12CCCC3=C1N(CCC3)C(=O)[C@@H](CC(=O)NCC1CCCCC1)C2,x,x,-3,x,x,x
Nc1nc2c(ncn2[C@@H]2O[C@H](C(=O)NCCCc3ccccc3)[C@@H](O)[C@H]2O)c(=O)[nH]1,x,x,-3,x,x,x
CCOC(=O)c1c(NC(=O)CSc2nc3ccccc3s2)sc(C)c1C,14,5,-4,98*,30*,-6
O=C(NNC(=S)NC(=O)c1ccco1)c1ccc(F)cc1,0,1,-1,97*,3,-1
CCOC(=O)C1CCCN(c2c(NCCCN(C)c3ccccc3)c(=O)c2=O)C1 (configuration not stated),1,-10,-1,99*,-4,0
O=C(NNC1=NS(=O)(=O)c2ccccc21)c1ccc([N+](=O)[O-])cc1,-3,5,2,9,18,-4
O=c1ccoc2ccccc12,4,x,1,x,x,x
COc1c(OC)c(O)c2c(=O)cc(-c3c(O)cccc3O)oc2c1OC,1,u,3,97*,17,2
O=C(CCC(=O)Nc1ccc(F)cc1)N/N=C/c1ccc(F)cc1,-3,-31,-2,-4,0,-4
CN(C)S(=O)(=O)c1cc(NC(=O)CN2CCN(c3ccc(O)cc3)CC2)ccc1Cl,-5,9,-1,100*,27,-6
O=C1OC(c2ccc(Cl)cc2)/C(=C(/O)c2ccccc2)C1=O (configuration not stated),-14,-6,1,97*,11,-1
COc1ccc(-c2sc(NC(C)=O)nc2-c2ccccc2)cc1,-4,1,-2,-9,-10,0
CC(C)C[C@@H]1COc2cc(NCCCN3CCOCC3)ccc2S(=O)(=O)N1,x,x,-5,x,x,x
CCOc1nc(C)ccc1-c1noc(-c2ccccn2)n1,-2,1,4,-2,-3,0
O=C(Nc1c(-c2ccc(C(F)(F)F)cc2)nc2ncccn12)c1ccccc1,x,x,-2,x,x,x
COc1cccc(CNC(=O)CN2CCCc3ccccc32)c1OC,x,x,2,x,x,x
O=C(CSCCc1ccccn1)Nc1ccccn1,6,-8,-1,98*,9,-1
Nc1ccc2c(c1)OCCOCCOCCOCCOCCO2,-3,-2,-3,98*,10,-4
CCOC(=O)c1c(N)sc(C(=O)Nc2ccccc2)c1C,-5,-3,4,x,-8,-4
COc1cccc(C2c3[nH]c4ccccc4c3C[C@H]3C(=O)N(c4ccccc4C(=O)N4CCC(C(=O)O)CC4)C(=O)N23)c1 (some centres not stated),25,-2,1,98*,1,1
CCNC(=O)N1c2ccc(OCC)cc2C(C)=CC1(C)C,1,5,-1,88*,10,-1
C/C(=N/NC(=O)c1ccccn1)c1ccc(O)cc1,-6,-10,4,99*,-1,-3
SMILES,Granule exo inh,GASC-1 inh,SMARCA2 activ,ALR inh,PfM18AAP inh,beta cell repl
CC(=O)N1CCN(c2ccc(NCc3ccc(F)cc3)cc2)CC1,-5,0,-3,99*,3,-4
O=C(NC(=S)NNC(=O)c1cccs1)c1ccccc1,-2,-1,0,99*,11,-5
O=C(CSc1nc2ccccc2s1)N1CCN(C(=O)c2ccco2)CC1,1,23,0,99*,-1,0
COC(=O)CSc1nc2sc3c(c2c(=O)n1-c1ccc(OC)cc1)CCN(C)C3,6,2,-1,x,16,2
COc1ccc(C2C(C(=O)N3CCN(c4ccccc4C)CC3)CC(=O)N2c2ccc(OC)cc2)cc1 (configuration not stated),x,x,-1,x,x,x
CCC(=O)N1CCc2cc(S(=O)(=O)CCC(=O)Nc3ccc(C(C)=O)cc3)ccc21,-3,-13,-3,34,5,1
Cc1cnc(=O)[nH]c1SCc1ccc([N+](=O)[O-])cc1,-13,-19,2,99*,7,-2
CCCCOCC1CN(CCCC)S(=O)(=O)c2c(cccc2Sc2ccc(SC)cc2)O1 (configuration not stated),x,x,-4,x,x,x
CC(=O)N1CCC(Nc2ccc(C)cc2)CC1,4,-2,-3,98*,-12,2
COc1ccc(OC)c(/C=N/n2c(COc3ccccc3)n[nH]c2=S)c1,8,1,-3,-5,20,2
Cc1ccccc1NC(=O)CSc1nnc(-c2ccco2)c(-c2ccco2)n1,-5,1,x,x,14,0
Cc1[nH]c2ccccc2c1Cc1n[nH]c(=S)o1,-4,8,1,96*,17,-5
COc1ccc(CC(C)NCC(O)c2ccc(O)c(NC=O)c2)cc1 (configuration not stated),-1,x,20*!,x,x,x
Cn1c(=O)c(C(=O)CCl)c(N)n(CC2CC2)c1=O,-4,x,x,18,-1,1
O=C1CC(Sc2nnc(-c3ccccc3)o2)C(=O)N1c1ccccc1 (configuration not stated),66*,-2,2,x,-117,-6
CCN(CC)c1ccc(NC(=O)c2ccc(Br)o2)c(C)c1,-7,-15,1,99*,14,-3
C[C@@H]1O[C@@H](O[C@H]2[C@H](O)[C@@H](O)[C@H](Oc3c(-c4ccc(O)c(O)c4)oc4cc(O)cc(O)c4c3=O)O[C@@H]2CO)[C@H](O)[C@H](O)[C@H]1O,-8,2,2,96*,x,-2
c1ccc2sc(-c3ccc4c(c3)OCO4)nc2c1,0,4,x,-5,-2,-5
CC(C)(C)NC(=O)CN(C(=O)CCN1CCCc2ccccc21)C(C)(C)C,6,-1,4,94*,7,-4
Cc1c(C(=O)NNC(=S)Nc2cccc(Cl)c2)nnn1-c1ccccc1,-7,2,5,91*,9,0
O=C(Nc1c(-c2ccc(F)cc2)nc2ncccn12)c1ccc(F)cc1,x,x,-2,x,x,x
C/C(=C\c1ccc(N)cc1)c1nc2ccccc2[nH]1,-8,4,4,99*,-8,-4
CC(=O)CC[C@H]1CC[C@]2(CCCN(C(=O)C3CCCC3)C2)O1,x,x,1,x,x,x
CCOC(=O)c1nn(-c2c(C)n(C)n(-c3ccccc3)c2=O)cc1O,2,-5,0,52,3,0
Cn1nnnc1Sc1ncnc2scc(-c3ccccc3)c12,-1,1,-5,11,1,-3
